# From PubChem BioAssay (EPA / NIEHS)
# Records with an inconclusive call do not appear. Activity calls are given as the source filed them. The calls were made as follows, unless noted: active = hit-call score of the fitted dose curve at least 0.9, where 1 is the maximum; inactive = score below 0.9.
# Experiments:
# [1] = read-out: Interleukin-8 (IL8), CXCL8 (gene 3576); experiment: BSK_3C_IL8: BioMAP Diversity Plus: 3C Assay for Interleukin-8 (IL8) Biomarker Activity (AID 2283020); details: primary human endothelial cells (HUVEC); actives raise or lower the signal
# Procedure, shortened: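 IL-8 was measured by ELISA in HUVEC cultures 24 h after chemical dosing, with gain or loss of signal fitted relative to DMSO. Parallel SRB total-protein staining tracked overt cytotoxicity.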
# [2] = read-out: Monokine induced gamma interferon (MIG), CXCL9 (gene 4283); experiment: BSK_3C_MIG: BioMAP Diversity Plus: 3C Assay for Monokine induced gamma interferon (MIG) Biomarker Activity (AID 2283021); details: primary human endothelial cells (HUVEC); actives raise or lower the signal
# Procedure, shortened: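 ELISA measurement of MIG in human umbilical vein endothelial cells 24 h after treatment. Cytotoxicity tracked by SRB staining in parallel cultures; gain or loss of signal fitted relative to DMSO.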
# [3] = BSK_3C_SRB: Viability Assessment in the BioMAP Diversity Plus: 3C Assay (AID 2283023); details: primary human endothelial cells (HUVEC);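 also: fitted both ways against DMSO so a hit may be signal rise or drop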
# Procedure, shortened: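 Overt cytotoxicity is gauged in parallel confluent HUVEC cultures by SRB total-protein staining at the time of biomarker measurement, 24 h after dosing. Gain or loss of signal is fitted versus DMSO.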
# [4] = BSK_3C_Vis: BioMAP Diversity Plus: 3C Assay for Morphology Visualization (AID 2283025); details: primary human endothelial cells (HUVEC);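 also: fitted both ways so gain or loss versus DMSO counts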;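 as to AC50: light microscopy image of cell morphology used as background control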
# Procedure, shortened: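 Light-microscopy visualization of HUVEC cultures at 24 h post-treatment, with DMSO as baseline for bidirectional fitting.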
# [5] = read-out: Pselectin, SELP (gene 6403); experiment: BSK_4H_Pselectin: BioMAP Diversity Plus: 4H Assay for Pselectin Biomarker Activity (AID 2283026); details: primary human endothelial cells (HUVEC); actives raise or lower the signal
# Procedure, shortened: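 ELISA of surface P-selectin on HUVEC, 24 h after dosing, with parallel SRB staining (0.1% after 10% TCA fixation, 560 nm) for overt cytotoxicity. Activity fitted in both directions relative to DMSO.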
# [6] = BSK_4H_SRB: Viability Assessment in the BioMAP Diversity Plus: 4H Assay (AID 2283027); details: primary human endothelial cells (HUVEC);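 also: cells exposed to compound for 24 h before staining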;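 as to AC50: curves fitted both ways versus DMSO so AC50 may be loss or gain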
# Procedure, shortened: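 Cytotoxicity readout: sulforhodamine B (0.1%) staining of total protein after 10% TCA fixation, measured at 560 nm in human umbilical vein endothelium at 24 h. DMSO set the baseline; fitting was bidirectional.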
# [7] = read-out: Thrombomodulin, THBD (gene 7056); experiment: BSK_3C_Thrombomodulin: BioMAP Diversity Plus: 3C Assay for Thrombomodulin Biomarker Activity (AID 2283029); details: primary human endothelial cells (HUVEC); actives raise or lower the signal
# Procedure, shortened: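 ELISA measurement of thrombomodulin on HUVEC surface 24 h after chemical dosing; activity fitted in both directions relative to DMSO vehicle.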
# [8] = read-out: Vascular endothelial growth factor receptor 2 (Homo sapiens) (UniProt P35968); experiment: BSK_4H_VEGFRII: BioMAP Diversity Plus: 4H Assay for Vascular endothelial growth factor receptor 2 (VEGFR2) Biomarker Activity (AID 2283031); details: primary human endothelial cells (HUVEC); actives raise or lower the signal
# Procedure, shortened: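 In this multiplexed HUVEC system, biomarker ELISA was performed after 24 h chemical exposure. Parallel SRB staining (TCA fixation, 560 nm) tracked cytotoxicity; DMSO served as baseline.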
# [9] = read-out: Human Leukocyte Antigen - DR isotype (HLADR), HLA-DRA (gene 3122); experiment: BSK_BE3C_HLADR: BioMAP Diversity Plus: BE3C Assay for Human Leukocyte Antigen - DR isotype (HLADR) Biomarker Activity (AID 2283032); details: primary human bronchial epithelial cells; actives raise or lower the signal
# Procedure, shortened: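 Cell-surface HLA-DR ELISA readout at 24 h after dosing in the BE3C primary human lung bronchial epithelial system; gain or loss of signal against DMSO, with parallel sulforhodamine B staining of total protein for overt cytotoxicity.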
# [10] = read-out: Vascular cell adhesion molecule 1 (VCAM1), VCAM1 (gene 7412); experiment: BSK_4H_VCAM1: BioMAP Diversity Plus: 4H Assay for Vascular cell adhesion molecule 1 (VCAM1) Biomarker Activity (AID 2283033); details: primary human endothelial cells (HUVEC); actives raise or lower the signal;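 also: cell-surface VCAM-1 protein measured by ELISA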
# Procedure, shortened: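 VCAM-1 ELISA read 24 h after chemical dosing of HUVEC in the BioMAP 4H system, with gain or loss of signal fitted relative to DMSO. Parallel SRB staining (560 nm) checked overt cytotoxicity.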
# [11] = read-out: Interferon-gamma inducible Protein 10 (IP10), CXCL10 (gene 3627); experiment: BSK_BE3C_IP10: BioMAP Diversity Plus: BE3C Assay for Interferon-gamma inducible Protein 10 (IP10) Biomarker Activity (AID 2283034); details: primary human bronchial epithelial cells; actives raise or lower the signal
# Procedure, shortened: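 IP-10 quantified by ELISA in human primary bronchial epithelial cell cultures at 24 hours post-dosing. Gain or loss of signal fitted relative to DMSO; parallel SRB staining assessed overt cytotoxicity.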
# [12] = read-out: Transforming growth factor beta 1 (TGFb1), TGFB1 (gene 7040); experiment: BSK_BE3C_TGFb1: BioMAP Diversity Plus: BE3C Assay for Transforming growth factor beta 1 (TGFb1) Biomarker Activity (AID 2283036;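 also: TGF-b1 protein level measured by ELISA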); details: primary human bronchial epithelial cells; actives raise or lower the signal
# Procedure, shortened: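 ELISA readout of TGF-b1 from human lung bronchial epithelial primary cells, taken 24 h post-treatment. Gain or loss of signal fitted relative to DMSO baseline, with parallel SRB staining for overt cytotoxicity.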
# [13] = read-out: Plasminogen activator inhibitor-1 (PAI1), SERPINE1 (gene 5054); experiment: BSK_BE3C_PAI1: BioMAP Diversity Plus: BE3C Assay for Plasminogen activator inhibitor-1 (PAI1) Biomarker Activity (AID 2283037); details: primary human bronchial epithelial cells; actives raise or lower the signal
# Procedure, shortened: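 PAI-1 was measured by ELISA in human primary bronchial epithelial cultures 24 h after chemical dosing, with cytotoxicity checked by SRB total-protein staining in parallel cultures. Activity was fitted in both directions relative to DMSO.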
# [14] = read-out: urokinase plasminogen activator (uPA), PLAU (gene 5328); experiment: BSK_BE3C_uPA: BioMAP Diversity Plus: BE3C Assay for urokinase plasminogen activator (uPA) Biomarker Activity (AID 2283038); details: primary human bronchial epithelial cells; actives raise or lower the signal;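 also: uPA protein level quantified by ELISA in cell cultures; uPA read one day after compound addition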
# Procedure, shortened: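 Using confluent primary human lung bronchial epithelial cultures, we dosed chemicals, waited 24 h, then ran a uPA ELISA, fitting bidirectionally against DMSO.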
# [15] = read-out: Urokinase-type plasminogen activator receptor (uPAR), PLAUR (gene 5329); experiment: BSK_BE3C_uPAR: BioMAP Diversity Plus: BE3C Assay for Urokinase-type plasminogen activator receptor (uPAR) Biomarker Activity (AID 2283039); details: primary human bronchial epithelial cells; actives raise or lower the signal;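 also: cells exposed to compound for one day before measurement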
# Procedure, shortened: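 uPAR levels were measured by ELISA after 24 h compound treatment of primary human bronchial epithelial cells, fitted in both directions relative to DMSO. Parallel SRB staining served as the cytotoxicity read-out.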
# [16] = target: human Vitamin D Receptor (VDR), VDR (gene 7421) (UniProt P11473); experiment: ATG_VDR_TRANS: Attagene TRANS-FACTORIAL HepG2 Assay for human Vitamin D Receptor (VDR) (AID 2283022; active = hit-call score of the fitted dose curve at least 0.9, where 1 is the maximum)
# Procedure, shortened: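 Multiplexed TRANS reporter in HepG2; 24 h treatment; reporter mRNA by RT-PCR plus capillary electrophoresis; upregulation scored relative to DMSO.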
# [17] = read-out: Matrix Metallopeptidase 1 (MMP1), MMP1 (gene 4312); experiment: BSK_BE3C_MMP1: BioMAP Diversity Plus: BE3C Assay for Matrix Metallopeptidase 1 (MMP1) Biomarker Activity (AID 2283024); details: primary human bronchial epithelial cells; actives raise or lower the signal
# Procedure, shortened: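 ELISA measurement of MMP-1 after 24 h compound exposure of primary human bronchial epithelial cells. Changes in either direction fitted relative to DMSO; parallel SRB staining checked overt cytotoxicity.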
# [18] = BSK_BE3C_SRB: Viability Assessment in the BioMAP Diversity Plus: BE3C Assay (AID 2283028); details: primary human bronchial epithelial cells
# Procedure, shortened: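 SRB total-protein staining (0.1%, after TCA fixation) of chemically dosed human bronchial epithelial primary cells at 24 h; DMSO serves as the negative control for bidirectional curve fitting.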
# [19] = read-out: Urokinase-type plasminogen activator receptor (uPAR), PLAUR (gene 5329); experiment: BSK_4H_uPAR: BioMAP Diversity Plus: 4H Assay for Urokinase-type plasminogen activator receptor (uPAR) Biomarker Activity (AID 2283030); details: primary human endothelial cells (HUVEC); actives raise or lower the signal
# Procedure, shortened: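 Endpoint derived via bidirectional curve fitting against DMSO baseline; readout was ELISA detection of uPAR on umbilical vein endothelial cells at 24 h post-treatment, with SRB-stained parallel cultures assessing cytotoxicity.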
# [20] = read-out: Monokine induced gamma interferon (MIG), CXCL9 (gene 4283); experiment: BSK_BE3C_MIG: BioMAP Diversity Plus: BE3C Assay for Monokine induced gamma interferon (MIG) Biomarker Activity (AID 2283035); details: primary human bronchial epithelial cells; actives raise or lower the signal;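 also: MIG protein measured by ELISA in BE3C cultures after 24 h of dosing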
# Procedure, shortened: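 hu bronchial epithelial 1° cells, 24 h cpd; MIG by ELISA; bidirectional fit, DMSO = baseline.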
# Sequence of human Vitamin D Receptor (VDR), VDR (gene 7421) (P11473 whole entry, looked up): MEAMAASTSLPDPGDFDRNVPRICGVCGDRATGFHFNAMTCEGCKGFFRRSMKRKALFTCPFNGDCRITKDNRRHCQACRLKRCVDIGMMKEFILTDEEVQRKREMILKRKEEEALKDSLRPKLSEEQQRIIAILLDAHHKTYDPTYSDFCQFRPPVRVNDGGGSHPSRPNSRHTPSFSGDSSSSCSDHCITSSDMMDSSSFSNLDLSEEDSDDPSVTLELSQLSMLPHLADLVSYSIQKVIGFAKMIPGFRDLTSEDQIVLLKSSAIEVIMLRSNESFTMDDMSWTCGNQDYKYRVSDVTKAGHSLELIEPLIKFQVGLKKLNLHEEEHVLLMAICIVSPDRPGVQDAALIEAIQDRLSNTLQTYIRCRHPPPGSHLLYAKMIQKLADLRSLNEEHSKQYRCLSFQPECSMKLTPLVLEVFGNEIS
structure (smiles),measurement,setting,value
CCCCCCCCCCCCCCCCCC(=O)O,outcome,[1],inactive
same,outcome,[2],inactive
same,AC50,[3],20 µM (active)
same,AC50,[4],39 µM (active)
same,outcome,[5],inactive
same,outcome,[6],inactive
same,outcome,[7],inactive
same,outcome,[8],inactive
same,outcome,[9],inactive
same,outcome,[10],inactive
same,outcome,[11],inactive
same,outcome,[12],inactive
same,outcome,[13],inactive
same,outcome,[14],inactive
same,outcome,[15],inactive
O=c1[nH]cc(F)c(=O)[nH]1,outcome,[2],inactive
same,outcome,[16],inactive
same,AC50,[3],20.4 µM (active)
same,outcome,[17],inactive
same,outcome,[4],inactive
same,outcome,[5],inactive
same,outcome,[6],inactive
same,outcome,[18],inactive
same,outcome,[7],inactive
same,outcome,[8],inactive
same,outcome,[9],inactive
same,outcome,[10],inactive
same,outcome,[11],inactive
same,outcome,[12],inactive
same,outcome,[13],inactive
same,outcome,[14],inactive
same,outcome,[15],inactive
COc1ccc(S(=O)(=O)N2C(=O)[C@@](c3ccccc3OC)(N3C[C@H](O)C[C@H]3C(=O)N(C)C)c3cc(Cl)ccc32)c(OC)c1,outcome,[2],inactive
same,outcome,[16],inactive
same,AC50,[3],27 µM (active)
same,outcome,[17],inactive
same,AC50,[4],39 µM (active)
same,outcome,[5],inactive
same,AC50,[6],29.3 µM (active)
same,outcome,[18],inactive
same,outcome,[7],inactive
same,AC50,[19],8.31 µM (active)
same,outcome,[8],inactive
same,outcome,[9],inactive
same,outcome,[10],inactive
same,outcome,[11],inactive
same,outcome,[20],inactive
same,outcome,[12],inactive
same,outcome,[13],inactive
same,outcome,[14],inactive
same,outcome,[15],inactive
CC(=O)OCCOCCOCCOC(C)=O,outcome,[1],inactive
same,outcome,[2],inactive
same,outcome,[3],inactive
same,outcome,[17],inactive
same,outcome,[4],inactive
same,outcome,[5],inactive
same,outcome,[6],inactive
same,outcome,[7],inactive
same,outcome,[19],inactive
same,outcome,[8],inactive
same,outcome,[9],inactive
same,outcome,[10],inactive
same,outcome,[11],inactive
same,outcome,[20],inactive
same,outcome,[12],inactive
same,outcome,[13],inactive
same,outcome,[14],inactive
same,outcome,[15],inactive
CCCCOC(=O)CCCCCCCCC(=O)OCCCC,outcome,[1],inactive
same,outcome,[2],inactive
same,outcome,[3],inactive
same,outcome,[4],inactive
same,outcome,[5],inactive
same,outcome,[6],inactive
same,outcome,[18],inactive
same,outcome,[7],inactive
same,outcome,[19],inactive
same,outcome,[8],inactive
same,outcome,[9],inactive
same,outcome,[10],inactive
same,outcome,[12],inactive
same,outcome,[13],inactive
same,outcome,[14],inactive
same,outcome,[15],inactive
O=C(O)CCCCC(=O)O,outcome,[1],inactive
same,outcome,[2],inactive
same,outcome,[3],inactive
same,outcome,[17],inactive
same,outcome,[4],inactive
same,outcome,[5],inactive
same,outcome,[6],inactive
same,outcome,[7],inactive
same,outcome,[19],inactive
same,outcome,[8],inactive
same,outcome,[9],inactive
same,outcome,[10],inactive
same,outcome,[11],inactive
same,outcome,[12],inactive
same,outcome,[13],inactive
same,outcome,[14],inactive
same,outcome,[15],inactive
COc1ccc(C)cc1N,outcome,[2],inactive
same,outcome,[16],inactive
same,outcome,[3],inactive
same,outcome,[17],inactive
same,outcome,[4],inactive
same,outcome,[5],inactive
same,outcome,[6],inactive
same,outcome,[18],inactive
same,outcome,[7],inactive
same,outcome,[19],inactive
same,outcome,[8],inactive
same,outcome,[9],inactive
same,outcome,[10],inactive
same,outcome,[11],inactive
same,outcome,[20],inactive
same,outcome,[12],inactive
same,outcome,[13],inactive
same,outcome,[14],inactive
same,outcome,[15],inactive
